Experimental data: PubChem BioAssay (NCI)
About 79,000 compounds went through this panel and 15% of them were active in at least one assay; those are over-represented in the sample as a whole. Calls of active or inactive are those of the source. No stated cut-off is given here; in the data, active means growth inhibition above about 70%; inactive means the rest.

Experiments:
[1] = NCI Yeast Anticancer Drug Screen. Data for the rad50 strain (AID 155);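 further: 0% = growth of vehicle-only cultures of the same strain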; conditions: S. cerevisiae rad50 strain growth inhibition; at 50.0 µM; active compounds read high
Procedure, shortened: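 A DNA repair-deficient yeast mutant serves as the test organism; compound-induced growth inhibition is calculated against vehicle-treated cells.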

[2] = NCI Yeast Anticancer Drug Screen. Data for the mec2-1 strain (AID 157); conditions: S. cerevisiae mec2-1 strain, at 50.0 µM, active compounds read high
Procedure, shortened: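 Using mec2-1 yeast: add compound, measure growth, express inhibition versus vehicle-treated cultures.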

[3] = NCI Yeast Anticancer Drug Screen. Data for the sgs1 mgt1 strain (AID 161);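 further: 0% = growth of cultures given vehicle only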; conditions: S. cerevisiae sgs1 mgt1 strain, at 50.0 µM, active compounds read high
Procedure, shortened: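 Yeast cells carrying a defined DNA-repair defect were exposed to test compounds. Growth inhibition was measured relative to vehicle-treated controls.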

[4] = NCI Yeast Anticancer Drug Screen. Data for the cln2 rad14 strain (AID 165);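 further: 0% = growth equal to vehicle treated cultures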; conditions: S. cerevisiae cln2 rad14 strain, at 50.0 µM, active compounds read high
Procedure, shortened: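 Yeast strain cln2 rad14, bearing defects in cell cycle control and DNA repair, serves as the test system; values reflect growth inhibition compared with vehicle.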

[5] = NCI Yeast Anticancer Drug Screen. Data for the bub3 strain (AID 167); conditions: S. cerevisiae bub3 mutant strain, at 50.0 µM, active compounds read high
Procedure, shortened: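 Inhibition values come from growth of compound-treated mutant yeast normalised to vehicle-treated controls.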

[6] = NCI Yeast Anticancer Drug Screen. Data for the mlh1 rad18 strain (AID 175); conditions: S. cerevisiae mlh1 rad18 strain growth inhibition; at 50.0 µM; active compounds read high
Procedure, shortened: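 Steps: expose repair-defective yeast to compound; measure growth; express inhibition against vehicle-treated controls.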

Measured: growth inhibition

COc1ccccc1CC/C(C)=N/NS(=O)(=O)c1ccc(C)cc1
inactive: [1] 10.8% | [2] 4.1% | [3] 6.35% | [4] -24.1% | [5] 11.5% | [6] 6.5%

COC(=O)c1cc(Cl)ccc1OCC(=O)NCc1ccc(Cl)cc1
inactive: [1] 9.1% | [2] -3.3% | [3] 11.8% | [4] -5.85% | [5] -26.1% | [6] 12.1%

O=C(OCc1ccccc1CN1CCOCC1)c1ccc(Cl)cc1
active: [3] 75.7% | [4] 84% | [5] 87% | [6] 74.8%
inactive: [1] 42.1% | [2] 68.5%

CC1(N)CC2CCC1C2 (stereo unspecified)
inactive: [1] -3.5% | [2] -1.25% | [3] 5% | [4] -14.2% | [5] -21.4% | [6] 2.75%

O=C(O)/C=C/c1ccc(OCc2ccccc2)c(OCc2ccccc2)c1
inactive: [1] 0.7% | [2] -11.7% | [3] 7.15% | [4] -10.9% | [5] -8.85% | [6] -6.9%

CC1(C)CN(CCC#N)C(c2ccc([N+](=O)[O-])cc2)O1 (stereo unspecified)
inactive: [1] 2.95% | [2] 3.3% | [3] 8.1% | [4] -9.4% | [5] 14% | [6] -14.8%

COc1ccc(/C=C2\N=C(c3cc(OC)c(OC)c(OC)c3)OC2=O)cc1Br
inactive: [1] -6.95% | [2] -6.7% | [3] 21.6% | [4] -0.4% | [5] 6.2% | [6] 2.1%

O=c1c(O)c(-c2ccccc2)oc2c(CP(=O)(O)O)cccc12
inactive: [1] 5.05% | [2] -19.1% | [3] -17.3% | [4] -12.5% | [5] -2.45% | [6] -18%

CCCNC(=S)/N=C\c1c(O)c2ccccc2oc1=O
inactive: [1] -38.8% | [2] -56.8% | [3] -35% | [4] -0.45% | [5] -0.2% | [6] -5.4%

CC(=O)N(C)N=Nc1ccc(C(F)(F)F)cc1
inactive: [1] -7.7% | [2] -12.7% | [3] -9% | [4] -30.1% | [5] -5.8% | [6] -4.5%

COc1cc(OC)c(C(C)=O)cc1OC
inactive: [1] -9.2% | [2] -13.9% | [3] -3.15% | [4] -2.8% | [5] 6.3% | [6] 6.7%

CCOC(=O)NC(OCCN(C)C)(C(F)(F)F)C(F)(F)F
inactive: [1] -32.4% | [2] 25.9% | [3] -53.5% | [4] 3.3% | [5] -4.15% | [6] 31.1%

CCCN1c2c3c(O)c4c(O)c(C)c5c(c4c2O)C(=O)C(C)(O/C=C/C(OC)C(C)C(OC(C)=O)C(C)C(O)C(C)C(O)C(C)/C=C/C=C(/C)C(=O)N3C1C)O5 (stereo unspecified)
inactive: [1] 22.6% | [2] 35.9% | [3] 44% | [4] 37.2% | [5] 19% | [6] 18.2%

CC1CCCCN1S(=O)(=O)N(C)C (stereo unspecified)
inactive: [1] 8.65% | [2] 27.1% | [3] -4.95% | [4] -6.1% | [5] 9.55% | [6] 6.15%

O/N=C(\c1ccccc1)C1c2ccccc2-c2ccccc21
inactive: [1] -10.1% | [2] -17.9% | [3] -19.9% | [4] 21.4% | [5] -5.9% | [6] -17.4%

CCOc1ccc2nc(NC(=O)C(=O)C3C(=O)C(CC4C(=O)c5ccccc5C4=O)C(=O)CC3(C)C)sc2c1 (stereo unspecified)
inactive: [1] 31.4% | [2] -1.1% | [3] 14.3% | [4] -29.8% | [5] -29.4% | [6] 8.9%

Cc1ccc(S(=O)c2cccs2)cc1 (stereo unspecified)
inactive: [1] 2.15% | [2] -28.1% | [3] -49% | [4] -38.9% | [5] -18% | [6] -28.8%

C/C(=N/NC(=S)NNC(=S)N(C)c1ccccc1)c1nccc2ccccc12
active: [1] 85.8% | [2] 87% | [3] 86% | [4] 79.2% | [5] 76.6% | [6] 79.8%

O=S(=O)(Cc1ccccc1)/C(=C\c1ccccc1)c1ccccc1
inactive: [1] -6.65% | [2] 11.4% | [3] 2.4% | [4] 0.1% | [5] 6.6% | [6] 5.5%

CC(=O)Nc1ccc2c([N+](=O)[O-])cccc2c1-c1c(NC(C)=O)ccc2c([N+](=O)[O-])cccc12
inactive: [1] 44.2% | [2] 10.8% | [3] 35.4% | [4] 10.8% | [5] 5.55% | [6] 30.4%

OCN(CO)c1ccc2c(c1)Cc1cc(Cl)ccc1-2
inactive: [1] 0.35% | [2] -24.1% | [3] -2.2% | [4] 22.4% | [5] 13.1% | [6] 12.7%

CC(C)NS(=O)(=O)c1ccccc1
inactive: [1] 19.4% | [2] -3.1% | [3] 10.6% | [4] 6.75% | [5] 0.6% | [6] 26.9%

CCc1cccc(CC)c1NC(=O)/C=C/C(=O)O
inactive: [1] -12.6% | [2] 3.45% | [3] -4.75% | [4] -46.6% | [5] -4.2% | [6] 4.1%

CC1Cc2cc(O)ccc2C2[C@@H]1C1CC[C@H](O)[C@@]1(C)C[C@@H]2O[N+](=O)[O-] (stereo partly specified)
active: [6] 83%
inactive: [1] 18.5% | [2] 19.7% | [3] 55.8% | [4] 47.3% | [5] 60.9%

N#CC1C2CCC(C2)C1CCCN (stereo unspecified)
inactive: [1] 18.4% | [2] -8.75% | [3] 6.55% | [4] -81.9% | [5] -8.05% | [6] -13.8%

CCCCOC(OCCCC)C(C)(C)CN(C)C
inactive: [1] 14.9% | [2] 13.2% | [3] 13.4% | [4] 17.9% | [5] 7.15% | [6] 19.1%

CCc1c(C)nc2[nH]ncn2c1=O
inactive: [1] 10.8% | [2] -2.1% | [3] 11.1% | [4] -2.25% | [5] 7.25% | [6] 6.7%

CC(NC(=O)NCCCl)C1CC1 (stereo unspecified)
inactive: [1] -2.1% | [2] 0% | [3] -4.75% | [4] -11.8% | [5] -14.4% | [6] -0.8%

CCCCCC1CCC(OC(=O)NC)CC1 (stereo unspecified)
inactive: [1] 2% | [2] 9.85% | [3] -0.6% | [4] -19.9% | [5] 25.4% | [6] -6.95%

COc1cc(OC)cc(Oc2nc3ccc(C(F)(F)F)cc3nc2-c2ccccc2)c1
inactive: [1] -33.1% | [2] -44.8% | [3] -7.85% | [4] -28.3% | [5] -27.4% | [6] -14.3%

C=CCC(OCCC)c1ccc2c(c1)OCO2 (stereo unspecified)
inactive: [1] -7.1% | [2] 0.6% | [3] -0.65% | [4] 5.05% | [5] 3.4% | [6] -12.6%

C=C(C)S(=O)(=O)c1ccc(C)cc1
inactive: [1] 11.3% | [2] -16.4% | [3] -5.7% | [4] -15.3% | [5] 12% | [6] 11.8%

O=C1CCC2c3ccccc3C(=O)C2C1 (stereo unspecified)
inactive: [1] 6.7% | [2] 4.2% | [3] -1.45% | [4] -19.1% | [5] -14.1% | [6] 9.3%

C(=C\c1ccc(/C=C/c2ccccc2)nn1)/c1ccccc1
inactive: [1] -5.8% | [2] -3.1% | [3] -1.65% | [4] -21.4% | [5] 0.8% | [6] -2.1%

Cc1cc2nnn(-c3ncccc3[N+](=O)[O-])c2cc1C
inactive: [1] 5% | [2] 5.85% | [3] -5.2% | [4] 17.8% | [5] 9.8% | [6] 19.4%

O=c1nc(/C=C/c2ccccc2Cl)cc2n1CCN2CCO
inactive: [1] -17.4% | [2] -10.7% | [3] -4.2% | [4] 4.1% | [5] -3.1% | [6] -10.2%

Cc1ccc(-n2cnc3c(Cl)ncnc32)cc1[N+](=O)[O-]
inactive: [1] -4.05% | [2] 12.3% | [3] 15.1% | [4] -45% | [5] 1.65% | [6] 10.9%

CCCCN(CCCC)c1c([N+](=O)[O-])c(=O)nc2ccccn12
inactive: [1] 21.1% | [2] -3.35% | [3] 5.7% | [4] 11.7% | [5] 11.2% | [6] 37.9%

O=C(CCN1C(=O)CC1c1ccco1)N1CCOCC1 (stereo unspecified)
inactive: [1] -1.55% | [2] -36.1% | [3] -10.5% | [4] 13.1% | [5] -18.2% | [6] 13.3%

CC(C)(C)S(=O)(=O)CCCCl
inactive: [1] 12.8% | [2] -13.9% | [3] -1.65% | [4] -8.5% | [5] 13.2% | [6] 13.5%

COC1=C(N(C)C)C(=O)c2ccccc2C1=O
inactive: [1] 21.4% | [2] 0.55% | [3] 11.4% | [4] 7.3% | [5] -15.3% | [6] 4.55%
